# From PubChem BioAssay
# Sampled rows, rich in hits. Any-hit rate of the full collection: about 3.3%.
# SMARCA2 activ – increases SMARCA2 function in MMTV reporter cells; activation, % at 9.1 µM; 1% of 370,000 active; MG213 cells, MMTV-luciferase reporter, dexamethasone, overnight; in the data active means activation above about 7.8%;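 further: 0% = vehicle wells and 100% = reference activator wells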
# 697 NFkB inh – lowers PMA/ionomycin-induced NF-kB signal in 697 B cells; 697 B-cell NF-kB luciferase reporter, 16 h; inhibition, % at 4 µM; 0.33% of 330,000 active; AID 435022; in the data active means inhibition above about 35%
# Jurkat NFkB inh – lowers PMA/ionomycin-induced NF-kB signal in Jurkat cells. PMA/ionomycin-induced NF-kB luciferase reporter, luminescence. inhibition, % at 4 µM. 0.53% of 330,000 active. AID 435003; in the data active means inhibition above about 50%
# esBAF inh – inhibitors of esBAF chromatin remodeling in mouse ES cells. Bmi1-luciferase knock-in reporter, 24 h; 100% = twice the neutral-well signal. reporter increase, % at 12.5 µM. 2% of 350,000 active; in the data active means activation above about 40%;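 further: 0% = median of the plate's neutral control wells and 100% = double that signal; a rise in the Bmi1 reporter signal indicates esBAF inhibition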
# Gli-Sufu block – blocks Gli-Sufu signaling in a luciferase reporter; inhibition, % at 5 µM; 0.74% of 340,000 active; Sufu-KO-LIGHT fibroblasts, Gli luciferase reporter luminescence;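 active means inhibition above about 55%, limit read from the data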;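 further: 0% = DMSO-treated cells and 100% = wells with medium but no cells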
# Gli antag conf – Gli-SUFU antagonism confirmation, single concentration | Sufu-KO-LIGHT cells, Gli luciferase reporter, luminescence | shares compounds with Gli-Sufu block | 40% of 2,500 active | inhibition, % at 5 µM;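 active means mean inhibition at 5 µM reaching about 45%, limit read from the data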;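 further: plate controls were DMSO-treated cells for no effect and wells lacking cells for full effect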
# Gli cytotox – counter-screen for Gli-SUFU antagonists: cytotoxicity | 32% of 2,500 active | shares compounds with Gli-Sufu block | Sufu-KO-LIGHT cells cytotoxicity, ATP luminescence | cytotoxicity, % at 5 µM | AID 651994;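 active means mean cytotoxicity at 5 µM above about 25%, limit read from the data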;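 further: cells exposed to compound overnight for roughly 16 to 18 hours; plate controls were DMSO wells with cells for no effect and medium without cells for full effect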
# Wnt3a counter – counter-screen for Gli-SUFU antagonists: Wnt3a reporter inhibition. shares compounds with Gli-Sufu block. Wnt-LIGHT cells, Wnt3a-driven luciferase reporter, luminescence. inhibition, % at 6.25 µM. 20% of 2,500 active. AID 651995;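 active means mean inhibition above about 25%, limit read from the data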
# Active calls of the source: *; nt = no result shown.
SMILES,SMARCA2 activ,697 NFkB inh,Jurkat NFkB inh,esBAF inh,Gli-Sufu block,Gli antag conf,Gli cytotox,Wnt3a counter
C[C@@H]1CN([C@@H](C)CO)C(=O)c2cc(NS(=O)(=O)c3ccccc3)ccc2O[C@@H](C)CCCCO[C@@H]1CN(C)CC1CCCCC1,nt,nt,nt,-1.2,nt,nt,nt,nt
O[C@@H]1CN(Cc2ccc(-n3cccn3)cc2)CC[C@H]1N1CCN(c2ccccc2F)CC1,-5.5,-33.8,27.7,-0.7,58.9*,46.1*,27.4*,-15.0
O=C(Nc1ccc(N2CCN(C(=O)c3ccccc3)CC2)c(Cl)c1)c1ccc(Br)o1,-4.5,11.7,21.8,0.9,9.4,nt,nt,nt
O=c1oc2ccccc2cc1-c1cn2ccccc2n1,0.1,-143.6,-17.0,nt,-14.7,nt,nt,nt
O=C(CN1C(=O)c2ccccc2C1=O)Nc1ccccc1C(=O)NC1CCCCCC1,1.5,27.7,13.2,0.2,98.8*,15.0,10.3,1.6
C[C@H]1CN([C@@H](C)CO)C(=O)Cc2cc(NS(=O)(=O)c3ccccc3)ccc2O[C@H]1CN(C)S(=O)(=O)c1cn(C)cn1,nt,nt,nt,1.8,nt,nt,nt,nt
C[C@@H]1CCCCO[C@H](CN(C)Cc2ccc3c(c2)OCO3)[C@@H](C)CN([C@@H](C)CO)C(=O)c2cc(N(C)C)ccc2O1,nt,nt,nt,-10.4,nt,nt,nt,nt
Cc1cc(C(=O)CN2C(=O)NC3(CCCCC3)C2=O)c(C)n1Cc1ccco1,3.7,-138.3,-127.8,nt,-82.2,nt,nt,nt
Cc1noc(C)c1NC(=O)Nc1ccc2c(c1)C(=O)N([C@H](C)CO)C[C@H](C)[C@@H](CN(C)Cc1ccccc1)OCCCC[C@@H](C)O2,nt,nt,nt,5.6,nt,nt,nt,nt
C=C(C)CSc1nnc([C@@H](NC(=O)OC(C)(C)C)C(C)CC)o1 (stereo not given in full),0.7,-32.4,-0.1,-1.4,93.8*,20.0,12.7,-30.8
COc1ccccc1NC(=O)N1C[C@H]2[C@@H](c3ccccc31)[C@H](CO)N2C(C)=O,nt,nt,nt,1.6,nt,nt,nt,nt
CCc1ccc(CN2CCC(Oc3ccc(C(=O)N4CCCC4)cc3)CC2)cc1,-0.5,-44.8,7.9,-5.2,22.5,nt,nt,nt
CCCCC(=O)Nc1sc2c(c1C#N)CC(C)(C)OC2,-0.5,-132.8,-89.7,23.1,-75.5,nt,nt,nt
CSCCC(NC(=O)c1cccc(S(=O)(=O)N2CCOCC2)c1)C(=O)Nc1ccc(F)cc1 (stereo not given),-3.1,7.2,7.0,nt,67.8*,17.0,2.8,-19.5
CN(C)CC(=O)Nc1ccc2c(c1)[C@@H]1C[C@@H](CC(=O)NCc3ccccc3F)O[C@@H](CO)[C@@H]1O2,nt,nt,nt,-1.6,nt,nt,nt,nt
Nc1ncnc2c(C3OC(CO)C(O)C3O)c[nH]c12 (stereo not given),-9.8,nt,nt,nt,86.7*,89.2*,85.5*,100.9*
O=c1c2ccccc2nc2n1-c1ccccc1CCC2,-3.0,14.5,-3.5,-0.3,4.6,nt,nt,nt
Cc1cccc(C(=O)O/N=C(\N)c2cccc([N+](=O)[O-])c2)c1,nt,-38.0,-64.1,nt,-54.1,nt,nt,nt
N#C/C(=N\Nc1ccc(Cl)cc1)C(N)=S,-3.2,-72.1,-13.6,26.2,59.6*,59.0*,11.8,31.7*
O=C(Cc1cccs1)Nc1cccc(-c2nc3ccccc3o2)c1,0.0,-20.8,-8.1,6.9,99.0*,20.4,13.8,-6.3
OCC1OC(n2ccc3c(NO)ncnc32)C(O)C1O (stereo not given),-8.6,nt,nt,nt,75.0*,60.0*,53.6*,69.4*
COc1ccc(Cl)cc1C(=O)Nn1cnc2ccccc2c1=O,-2.3,-2.5,-2.6,5.3,-1.4,nt,nt,nt
Cc1sc2ncnc(N3CCN(S(=O)(=O)c4ccc(C(C)(C)C)cc4)CC3)c2c1C,-2.4,0.5,-4.3,-28.0,54.8,61.2*,25.4*,16.3
COc1ccc(NC(=O)Nc2cccc3c2O[C@H](CN(C)CC2CCCCC2)[C@H](C)CN([C@@H](C)CO)C3=O)cc1,nt,nt,nt,-7.3,nt,nt,nt,nt
CCC(=O)N1CCc2cc(Br)cc(S(=O)(=O)N3CCC(C(=O)NC(C)(C)C)CC3)c21,-2.0,19.8,17.6,-2.7,54.4,5.4,18.6,-39.4
SMILES,SMARCA2 activ,697 NFkB inh,Jurkat NFkB inh,esBAF inh,Gli-Sufu block,Gli antag conf,Gli cytotox,Wnt3a counter
O=C(CNC(=S)N(Cc1ccc(F)cc1)C1CCCCC1)NC1CC1,-1.1,-8.0,-5.4,6.4,59.3*,19.7,2.5,0.2
CCN(CC)S(=O)(=O)c1cccc(C(=O)N/N=C/c2cccc(O)c2O)c1,-0.1,-48.4,5.5,nt,70.9*,50.8*,47.8*,36.3*
CN(C)CCN(C(=O)c1ccc(S(=O)(=O)N(C)c2ccccc2)cc1)c1nc2cc3c(cc2s1)OCO3,-0.6,-4.7,-21.9,nt,11.5,nt,nt,nt
COc1ccc(N2CCn3c2nc2c3c(=O)n(CCCc3ccccc3)c(=O)n2C)c(OC)c1,-4.4,-31.6,49.3,-11.5,51.5,54.7*,34.8*,5.2
CN(C)CCCNC(=O)C[C@H]1C=C[C@H](NS(=O)(=O)c2ccc(F)cc2)[C@H](CO)O1,nt,nt,nt,0.2,nt,nt,nt,nt
COc1ccc(S(=O)(=O)N(C)C[C@H]2OCCCC[C@@H](C)Oc3ccc(NS(C)(=O)=O)cc3C(=O)N([C@@H](C)CO)C[C@H]2C)cc1,nt,nt,nt,0.4,nt,nt,nt,nt
O=C(NC1CCCCCCC1)c1cc(COc2ccc3ncccc3c2)on1,-7.9,nt,nt,nt,73.1*,73.2*,28.4*,-12.1
COc1cccc(NC(=O)N[C@@H]2CC[C@@H](CC(=O)Nc3ccccc3)O[C@@H]2CO)c1,nt,nt,nt,-0.4,nt,nt,nt,nt
CCCc1cnc(N2CCN(C(=O)c3ccc(F)cc3)CC2)nc1,-0.5,-14.4,-3.4,2.5,2.5,nt,nt,nt
CCCN1C[C@H](C)[C@@H](OC)CN(C)C(=O)c2ccc(NC(=O)Nc3c(C)noc3C)cc2OC[C@H]1C,nt,nt,nt,-3.2,nt,nt,nt,nt
O=C(O)c1ccc(N/N=C/c2ccc(OC(=O)c3ccccc3Cl)cc2)cc1,0.9,-13.5,16.7,nt,60.5*,63.8*,6.5,79.4*
O=C(C[C@H]1C=C[C@H](NC(=O)C2CCC2)[C@@H](CO)O1)NC1CCC1,nt,nt,nt,0.6,nt,nt,nt,nt
O=C(NCc1ccccn1)c1ccc(Cn2cc(C(F)(F)F)ccc2=O)cc1,2.4,5.7,7.4,-4.5,61.8*,9.7,2.7,-15.2
O=C(Cn1cnc2ccccc21)Nc1ccc(SC(F)F)cc1,-6.8,-22.1,42.6,-68.4,65.1*,56.8*,37.2*,-7.4
CCn1cc(CN2CCC(n3nccc3NC(=O)CCc3ccccc3)CC2)cn1,3.2,12.3,9.3,-1.2,83.5*,33.8,11.9,9.4
